# From PubChem BioAssay
# “And” between values parts separate entries of the source, which are not always exact repeats. Equal entries are not always repeated. The source made the active and inactive calls. Cut-off read from the data, not from the text of the source, unless noted: active = inhibition above about 80%; inactive = the rest.
# How the values were obtained:
# [1] = biological target: 6-phosphogluconate dehydrogenase, decarboxylating (Homo sapiens) (UniProt P52209); experiment: inhibition of human phosphogluconate dehydrogenase – biochemical, recombinant enzyme, NADPH absorbance, primary screen (AID 1159550;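 active = at least 20% inhibition of 6-phosphogluconate dehydrogenase activity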); details: recombinant 6PGD, NADPH absorbance 341 nm; at 10 µM; stronger effect = higher value
# Chain of 6-phosphogluconate dehydrogenase, decarboxylating (Homo sapiens) (P52209 whole entry, looked up): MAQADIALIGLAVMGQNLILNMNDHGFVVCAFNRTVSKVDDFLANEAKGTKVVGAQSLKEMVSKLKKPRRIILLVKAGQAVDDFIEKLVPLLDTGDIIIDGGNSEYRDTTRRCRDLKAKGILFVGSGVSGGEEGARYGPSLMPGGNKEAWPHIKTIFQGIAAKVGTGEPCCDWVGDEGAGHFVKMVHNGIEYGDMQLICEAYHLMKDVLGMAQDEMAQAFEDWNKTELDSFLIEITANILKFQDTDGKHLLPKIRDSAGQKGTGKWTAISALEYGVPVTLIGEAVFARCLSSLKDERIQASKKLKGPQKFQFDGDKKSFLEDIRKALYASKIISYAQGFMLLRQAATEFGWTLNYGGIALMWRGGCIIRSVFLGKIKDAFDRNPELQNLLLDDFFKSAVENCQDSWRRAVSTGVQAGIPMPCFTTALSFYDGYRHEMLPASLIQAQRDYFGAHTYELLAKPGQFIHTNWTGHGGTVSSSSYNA
# [2] = viability loss with induced miR-34 in A549 – imaging, A549 dox-inducible miR-34, nuclei and caspase counts, primary screen (AID 1347080;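 active = compounds whose cell count with miR-34 switched on is under 0.7 times the count with it off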); details: A549 miR-34 inducible, Hoechst nuclei count, 48 h
# [3] = galactose survival enhancers in mitochondrial complex I cybrids – cell-based, galactose medium, ATP luminescence, primary screen (AID 1645843;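 active = z-score of at least 1.8 in each of two replicates, scored against plate mean and spread of sample wells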;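 note: positive z means more ATP and so rescue of galactose-driven cybrid death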); details: complex I mutant cybrid cells, 72 h, stronger effect = higher value
# [4] = growth inhibition, single agent or in combination, cell-based, chromothripsis tumors, cisplatin or BGB combos (AID 1671449); details: LFS_MB_P medulloblastoma cells;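 note: cells exposed for 96 hours; 0% = vehicle DMSO and 100% = killing by high DMSO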
# [5] = growth inhibition, single agent and combos, cell-based, chromothripsis tumors, cisplatin or BGB combos (AID 1671450); details: HDN33 neuroblastoma cells, stronger effect = higher value;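 note: cells exposed to compound for four days; 0% = vehicle DMSO and 100% = cell killing by high DMSO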
# [6] = growth inhibition, single agents and combos, ICB984, cell-based, cisplatin or BGB combos, synergistic combos for chromothripsis tumors (AID 1671451; call rule not given here;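 note: cells exposed for 96 hours before readout; 0% = vehicle DMSO and 100% = killing by high DMSO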); details: ICB984 medulloblastoma cells, drug combinations, stronger effect = higher value
# [7] = growth inhibition, single agents and combos, LFS_MB_1R, cell-based, cisplatin or BGB combos, synergistic combos for chromothripsis tumors (AID 1671452); details: LFS_MB_1R medulloblastoma cells, stronger effect = higher value;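 note: cells exposed for 96 hours before readout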
# [8] = growth inhibition, single agents and combos, HTB85, cell-based, BGB or cisplatin IC20 combos, synergistic combos for chromothripsis tumors (AID 1671453); details: HTB85 osteosarcoma cells, drug combinations, stronger effect = higher value;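 note: cells exposed for 96 hours before readout; 0% = vehicle DMSO and 100% = high DMSO killing control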
# [9] = growth inhibition, single agents and combos, CRL2098, cell-based, BGB or cisplatin IC20 combos, synergistic combos for chromothripsis tumors (AID 1671454); details: CRL2098 osteosarcoma cells, drug combinations, stronger effect = higher value;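 note: cells exposed for 96 h before readout; 0% = vehicle DMSO and 100% = killing by high DMSO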
# [10] = growth inhibition, single agents and combos, HD-MB03, cell-based, BGB or cisplatin IC20 combos, synergistic combos for chromothripsis tumors (AID 1671455; in the data active = inhibition above about 83%;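 note: 0% = vehicle DMSO and 100% = high DMSO as cytotoxic control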); details: HD-MB03 medulloblastoma cells, stronger effect = higher value
# [11] = growth inhibition, single agents and combos, UWB1.289, cell-based, BGB or cisplatin combos, synergistic combos for chromothripsis tumors (AID 1671456); details: UWB1.289 ovarian carcinoma cells, stronger effect = higher value;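 note: cells exposed to compound for four days; 0% = vehicle DMSO and 100% = killing by high DMSO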
# [12] = growth inhibition, single agents and combos, LFS_MB_2R, cell-based, cisplatin combos, synergistic combos for chromothripsis tumors (AID 1671457); details: LFS_MB_2R medulloblastoma cells, stronger effect = higher value;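 note: cells exposed to compound for four days before readout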
# [13] = growth inhibition, MDA-MB-436, cell-based, BGB or cisplatin combos, synergistic combos for chromothripsis tumors (AID 1671458; call rule not given here;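 note: cells exposed for 96 hours; 0% = vehicle DMSO and 100% = killing by high DMSO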); details: MDA-MB-436 breast carcinoma growth inhibition, drug combinations, stronger effect = higher value
# [14] = UWB1.289_BRCA1 ovarian cancer growth, cell-based, BGB or cisplatin combinations (AID 1671459); details: UWB1.289 BRCA1 ovarian carcinoma, drug combinations, stronger effect = higher value
# [15] = drug combination toxicity in non-malignant astrocytes – cell-based, BGB or cisplatin IC20 combos, cytotoxicity control for chromothriptic childhood tumor combination screen (AID 1671460); details: Human astrocytes, viability inhibition, drug combinations, at 0.5 µM, stronger effect = higher value;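 note: cells exposed to compounds for 96 hours before viability readout; 0% = vehicle and 100% = killing control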
# [16] = BT084 cell growth, single and combined drugs, ICGC_MB145, cisplatin and BGB IC40 combos (AID 1671461); details: BT084 medulloblastoma cells, drug combinations, stronger effect = higher value;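 note: cells exposed to drugs for 96 hours; 0% = vehicle DMSO and 100% = high DMSO full killing control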
# [17] = RCMB18 cell growth, single agent and combined, cisplatin and BGB IC40 combos (AID 1671462); details: RCMB18 medulloblastoma cells, stronger effect = higher value;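 note: cells exposed to compound for four days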
# [18] = CRL1545 cell growth, single agent and combined, cisplatin and BGB IC20 combos (AID 1671464); details: CRL1545 osteosarcoma cells, stronger effect = higher value;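 note: cells exposed to compound for 96 hours before readout; 0% = vehicle DMSO and 100% = high DMSO killing control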
# [19] = measured here: combination with BGB IC40, at 0.05 µM
# [20] = measured here: with BGB IC20 combination, at 0.5 µM
# [21] = measured here: with cisplatin IC20 combination, at 0.5 µM
# [22] = measured here: combination with cisplatin, at 0.5 µM
# [23] = measured here: combination with cisplatin, at 5 µM
structure (smiles),measurement,setting,value
COc1cc(C2c3cc4c(cc3C(OC3OC5COC(C)OC5C(O)C3O)C3COC(=O)C23)OCO4)cc(OC)c1O (centres undefined),inhibition,[1],-3.12% (inactive)
same,fold change,"[2]; stronger effect = lower value, cell number ratio, induced over uninduced",0.803 (inactive)
same,fold change,[2]; measured here: relative caspase fold change +Dox/-Dox,1.95
same,cell count,"[2]; measured here: total cells with miR-34 induction, stronger effect = lower value",3290
same,cell count,[2]; measured here: total cells without miR-34 induction,4090
same,z-score,[3],-1.39 (inactive)
same,inhibition,"[4]; at 0.5 µM, stronger effect = higher value",-32.6% (inactive) and -17.8% (inactive)
same,inhibition,"[4]; measured here: combination with BGB IC20, at 0.005 µM",-28.8% and 2.01%
same,inhibition,"[4]; measured here: combination with BGB IC40, at 0.005 µM",-24.3% and 13.4%
same,inhibition,[4]; [19],-29.9% and -0.69%
same,inhibition,"[4]; measured here: combination with cisplatin, at 0.5 µM, stronger effect = higher value",-45.5% and -45.4%
same,inhibition,"[4]; measured here: combination with cisplatin, at 5 µM, stronger effect = higher value",-34.4% and -6.98%
same,inhibition,"[5]; BGB combo, at 5 µM",47.6% and 64.8%
same,inhibition,[5]; at 0.5 µM,15.7% (inactive) and 26.2% (inactive)
same,inhibition,"[5]; cisplatin combo, at 5 µM",44.6% and 49%
same,inhibition,[5]; [20],15.9% and 28.5%
same,inhibition,[5]; [21],-1.85% and 5.29%
same,inhibition,"[5]; single agent, at 5 µM",68.9% and 70.5%
same,inhibition,"[6]; BGB IC20 combo, at 0.005 µM",-20.6% and 5.1%
same,inhibition,"[6]; BGB IC40 combo, at 0.005 µM",-32.2% and -0.661%
same,inhibition,"[6]; BGB IC40 combo, at 0.05 µM",-74.4% and -28.1%
same,inhibition,[6]; at 0.5 µM,-29.8% (inactive) and -8.32% (inactive)
same,inhibition,"[6]; cisplatin combo, at 0.05 µM",-80.7% and -31.6%
same,inhibition,"[6]; cisplatin combo, at 0.5 µM",-45.1% and -7.65%
same,inhibition,"[6]; cisplatin combo, at 5 µM",-73.3% and -20.4%
same,inhibition,"[6]; measured here: 5 uM single agent, at 5 µM",-13% and -19.7%
same,inhibition,[7]; at 0.5 µM,-24.1% (inactive) and -15.7% (inactive)
same,inhibition,[7]; [19],-34.7% and -15.9%
same,inhibition,[7]; [22],-23.9% and -48.9%
same,inhibition,[7]; [23],-59.7% and -24.4%
same,inhibition,[8]; at 0.5 µM,3.37% (inactive) and 12.3% (inactive)
same,inhibition,"[8]; measured here: with BGB IC20, at 0.5 µM",-1.07% and 17.8%
same,inhibition,"[8]; measured here: with BGB IC20, at 5 µM",84.3% and 86%
same,inhibition,"[8]; measured here: with cisplatin IC20, at 0.5 µM",-5.76% and 1.07%
same,inhibition,"[8]; measured here: with cisplatin IC20, at 5 µM",76.7% and 87%
same,inhibition,"[8]; single agent, at 5 µM",84.8% and 89.6%
same,inhibition,[9]; at 0.5 µM,-81.8% (inactive) and -42.5% (inactive)
same,inhibition,"[9]; measured here: combination with BGB at IC20, at 0.5 µM",-58% and -65.7%
same,inhibition,"[9]; measured here: combination with cisplatin at IC20, at 0.5 µM",-127% and -42.7%
same,inhibition,[10]; at 0.5 µM,58.9% (inactive) and 63.9% (inactive)
same,inhibition,"[10]; measured here: combo with BGB at IC20, at 0.5 µM",56.6% and 69.3%
same,inhibition,"[10]; measured here: combo with cisplatin at IC20, at 0.5 µM",64.2% and 61.2%
same,inhibition,[11]; at 0.5 µM,-3.51% (inactive) and 0.59% (inactive)
same,inhibition,"[11]; measured here: inhibition with BGB combination, at 0.05 µM",2.23% and -16.8%
same,inhibition,"[11]; measured here: inhibition with cisplatin combination, at 0.05 µM",-32.6% and -11.7%
same,inhibition,[12]; at 0.5 µM,-20.7% (inactive) and -2.13% (inactive)
same,inhibition,[12]; [22],-26.1% and 1.95%
same,inhibition,[12]; [23],-15.5% and -45.8%
same,inhibition,[13]; at 0.5 µM,19.1% (inactive) and 27.8% (inactive)
same,inhibition,"[13]; measured here: BGB combination, at 0.5 µM",8.19% and 23.7%
same,inhibition,"[13]; measured here: BGB combination, at 5 µM",34% and 51.6%
same,inhibition,"[13]; measured here: cisplatin combination, at 0.5 µM",17.4% and 18.9%
same,inhibition,"[13]; measured here: cisplatin combination, at 5 µM",53.5% and 66.5%
same,inhibition,"[14]; BGB combination, concentration series, at 5 µM",13% and 11.6%
same,inhibition,[14]; at 0.5 µM,-8.08% (inactive) and 2.75% (inactive)
same,inhibition,"[14]; cisplatin combination, concentration series, at 5 µM",-5.18% and 30.7%
same,inhibition,[15],37.7% (inactive) and 21.4% (inactive)
same,inhibition,[15]; measured here: combo with BGB IC20,41.3% and 27.7%
same,inhibition,[15]; measured here: combo with cisplatin IC20,11.1% and -19.1%
same,inhibition,[16]; at 0.5 µM,-29.6% (inactive) and -14.9% (inactive)
same,inhibition,"[16]; cisplatin combination, at 0.5 µM",-28.5% and -4.54%
same,inhibition,"[16]; cisplatin combination, at 5 µM",10.8% and 15.8%
same,inhibition,"[16]; measured here: BGB IC40 combination 0.05 uM, at 0.05 µM",35.1% and 9.21%
same,inhibition,"[16]; single agent, at 5 µM",-17.9% and 3.25%
same,inhibition,[17]; at 0.5 µM,-14.2% (inactive) and -26.4% (inactive)
same,inhibition,"[17]; cisplatin combo, at 5 µM",-20.2% and -20.5%
same,inhibition,"[17]; measured here: BGB IC40 combination, at 0.05 µM",-25.5% and -24.7%
same,inhibition,[17]; [22],-16.3% and -39.4%
same,inhibition,"[17]; single agent, at 5 µM",-18.8% and -0.235%
same,inhibition,[18]; at 0.5 µM,27.6% (inactive) and 42.6% (inactive)
same,inhibition,[18]; [20],19.9% and 59.6%
same,inhibition,[18]; [21],30.4% and 32.6%
same,inhibition,"[18]; single agent, at 0.05 µM",-27% and -16.2%
same,inhibition,"[18]; single agent, at 5 µM",72.5% and 78.1%
